Data published in PubChem BioAssay AID1159580 (chemical genetic matrix, 2015).
Where “and” joins values, the source holds several entries; their conditions need not be identical. Equal entries are not always repeated. The whole screen tested about 5,500 compounds, of which about 2,000 (36%) were called active. Not shown: some 18% with an inconclusive outcome. Rule as the data show it: active = normalized growth mostly below about 0.91 (no sharp cut-off); inconclusive = no clear call, values can overlap the other calls; inactive = mostly above about 0.92. This is one part of the list.

Assay: chemical genetic growth profiling, strain panel (AID 1159580);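 also: tested at 20 µM; growth read once vehicle control cultures reached saturation at 30 °C; 1 = growth at the plate median or of vehicle wells; lower values mean less growth of the strain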
Conditions: S. cerevisiae deletion strains, growth OD

Measured: normalized growth

OC(CCN1CCCC1)(c1ccccc1)C1CCCCC1 (centres undefined)
inactive: locus YAL021C, strain ccr4, active compounds read low 0.994 | locus YAL026C, strain drs2, active compounds read low 1 | locus YAL030W, strain snc1, active compounds read low 0.986 | locus YBL061C, strain skt5, active compounds read low 0.989 | locus YBR009C, strain hhf1, active compounds read low 1 | locus YBR021W, strain FUR4, active compounds read low 0.947 | locus YBR023C, strain chs3, active compounds read low 0.987 | locus YBR171W, strain sec66, active compounds read low 0.965 | locus YBR229C, strain ROT2, active compounds read low 0.988 | locus YBR231C, strain swc5, active compounds read low 0.977 | locus YBR279W, strain paf1, active compounds read low 1 | locus YCL011C, strain gbp2, active compounds read low 0.998 | locus YCL016C, strain dcc1, active compounds read low 1.01 | locus YCL029C, strain bik1, active compounds read low 0.985 | locus YCL061C, strain MRC1, active compounds read low 0.976 | locus YCL069W, strain vba3, active compounds read low 0.98 | locus YCR088W, strain abp1, active compounds read low 0.976 | locus YDL005C, strain med2, active compounds read low 0.984 | locus YDL035C, strain GPR1, active compounds read low 0.994 | locus YDL040C, strain nat1, active compounds read low 0.989 | locus YDL074C, strain BRE1, active compounds read low 1.01 | locus YDL101C, strain DUN1, active compounds read low 0.995 | locus YDL134C, strain PPH21, active compounds read low 0.99 | locus YDL185W, strain tfp1, active compounds read low 0.979 | locus YDL192W, strain arf1, active compounds read low 0.986 | locus YDR001C, strain nth1, active compounds read low 0.991 | locus YDR069C, strain doa4, active compounds read low 0.986 | locus YDR101C, strain arx1, active compounds read low 0.982 | locus YDR137W, strain rgp1, active compounds read low 1.05 | locus YDR150W, strain NUM1, active compounds read low 1 | locus YDR159W, strain sac3, active compounds read low 0.991 | locus YDR162C, strain NBP2, active compounds read low 0.995 | locus YDR195W, strain ref2 0.942 | locus YDR297W, strain sur2, active compounds read low 0.978 | locus YDR318W, strain mcm21, active compounds read low 0.973 | locus YDR334W, strain swr1, active compounds read low 0.983 | locus YDR335W, strain msn5, active compounds read low 0.981 | locus YDR388W, active compounds read low 0.976 | locus YDR392W, strain spt3, active compounds read low 1 | locus YDR502C, strain sam2, active compounds read low 1 | locus YEL003W, strain gim4, active compounds read low 0.975 | locus YEL037C, strain rad23, active compounds read low 0.982 | locus YEL061C, strain CIN8 (second series), active compounds read low 0.986 | locus YEL061C, strain CIN8, active compounds read low 0.998 | locus YER015W, strain faa2, active compounds read low 0.989 | locus YER016W, strain bim1, active compounds read low 0.998 | locus YER110C, active compounds read low 0.975 | locus YER111C, strain swi4, active compounds read low 1 | locus YER155C, strain BEM2 (second series), active compounds read low 0.946 | locus YER155C, strain BEM2, active compounds read low 0.99 | locus YER167W, strain BCK2, active compounds read low 0.992 | locus YFR010W, strain ubp6, active compounds read low 0.976 | locus YGL078C, strain dbp3, active compounds read low 0.985 | locus YGL086W, strain mad1, active compounds read low 0.994 | locus YGL167C, strain pmr1, active compounds read low 0.985 | locus YGL173C, strain kem1, active compounds read low 0.972 | locus YGL227W, strain vid30, active compounds read low 0.99 | locus YGL240W, strain doc1, active compounds read low 0.963 | locus YGL248W, strain PDE1, active compounds read low 0.996 | locus YGL253W, strain hxk2, active compounds read low 1.01 | locus YGR078C, strain PAC10, active compounds read low 0.998 | locus YGR135W, strain pre9, active compounds read low 0.983 | locus YGR229C, strain SMI1, active compounds read low 0.993 | locus YGR252W, strain gcn5, active compounds read low 1.01 | locus YHR013C, strain ard1, active compounds read low 1 | locus YHR027C, strain rpn1, active compounds read low 0.991 | locus YHR030C, strain SLT2, active compounds read low 0.987 and 1.02 | locus YHR079C, strain IRE1 (second series), active compounds read low 0.977 | locus YHR079C, strain IRE1, active compounds read low 1.02 | locus YHR094C, strain hxt1, active compounds read low 0.975 | locus YHR129C, strain ARP1, active compounds read low 1 | locus YHR142W, strain chs7, active compounds read low 0.999 | locus YHR200W, strain rpn10, active compounds read low 0.974 | locus YIL066C, strain RNR3, active compounds read low 0.989 | locus YIL073C, strain SPO22, active compounds read low 0.957 | locus YIL125W, strain kgd1, active compounds read low 0.967 | locus YIR030C, strain dcg1, active compounds read low 0.985 | locus YJL092W, strain hpr5, active compounds read low 0.969 | locus YJL095W, strain BCK1 (second series), active compounds read low 0.986 | locus YJL095W, strain BCK1, active compounds read low 1 and 1.03 | locus YJL115W, strain asf1, active compounds read low 0.987 | locus YJL129C, strain trk1, active compounds read low 0.973 | locus YJL134W, strain LCB3, active compounds read low 0.994 | locus YJL154C, strain vps35, active compounds read low 0.991 | locus YJL164C, strain tpk1, active compounds read low 1.01 | locus YJL166W, strain qcr8, active compounds read low 0.952 | locus YJL168C, strain set2, active compounds read low 0.974 | locus YJL187C, strain SWE1 (second series), active compounds read low 0.989 | locus YJL187C, strain SWE1, active compounds read low 0.996
